# Measurements published in PubChem BioAssay.
# Activity calls are given as the source filed them.
# What was measured:
# [1] = optical density shifts of acrAB sulA E. coli – strain DRC41, OD650, 48 h, E. coli filamentation inducer project, primary screen (AID 1152); conditions: higher = more signal, called active from +8 up or from −8 down;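 further: E. coli MC1000 strain DRC41 lacking acrAB efflux pump and sulA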
# [2] = probe aLefty1 binding on compound microarray – biochemical, small-molecule microarray, 635/667 nm fluorescence, primary screen (AID 1153); conditions: higher = more signal;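 further: score merges spot fluorescence with signal-to-noise ratio from the scanned slide images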
# [3] = plasmodial surface anion channel blockers, osmotic lysis – cell-based, P. falciparum Indochina, OD700, 1 h, primary screen (AID 1154); conditions: P. falciparum Indochina infected RBC osmotic lysis, higher = more signal, called active from +8 up or from −8 down
# [4] = plasmodial surface anion channel blockers, osmotic lysis – cell-based, P. falciparum Indochina, OD700, 2 h, primary screen (AID 1155);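 further: lysis reports solute entry through the parasite surface anion channel PSAC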; conditions: P. falciparum Indochina infected erythrocytes, higher = more signal, called active from +8 up or from −8 down
# [5] = changes in parasitized red cell lysis, either direction – P. falciparum Indochina, OD700, 3 h, PSAC antagonist project, primary screen (AID 1156); conditions: P. falciparum-infected erythrocytes, osmotic lysis, higher = more signal, called active from +8 up or from −8 down
# [6] = plasmodial surface anion channel blockers, osmotic lysis – cell-based, P. falciparum Indochina, OD700, 18 h, primary screen (AID 1157); conditions: P. falciparum Indochina infected erythrocytes, osmotic lysis OD700, 18 h; higher = more signal, called active from +8 up or from −8 down
# [7] = S6 kinase pathway phospho-S6 level changes – cell-based, A549, cytoblot, luminescence, serum-stimulated, primary screen (AID 1158); conditions: 5 h, higher = more signal;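 further: serum-stimulated A549 lung adenocarcinoma cells; signal is phosphorylated S6 detected by cytoblot immunostaining with HRP secondary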
# [8] = target: NADPH oxidase 2 (Homo sapiens) (UniProt P04839); experiment: compounds shifting NOX2 Amplex Red fluorescence – cell-based, HEK293-NOX2, PMA-stimulated, NOX inhibitor project, primary screen (AID 1159); conditions: 45 min, higher = more signal, called active from +8 up or from −8 down; further: test concentration not given here
# [9] = target: NADPH oxidase 4 (Homo sapiens) (UniProt Q9NPH5); experiment: compounds shifting NOX4 Amplex Red fluorescence – cell-based, HEK293-NOX4, tetracycline-induced, NOX inhibitor project, primary screen (AID 1160); conditions: HEK293-NOX4, Amplex Red H2O2 fluorescence, 45 min; higher = more signal, called active from +8 up or from −8 down
# [10] = target: NADPH oxidase 5 (Homo sapiens) (UniProt Q96PH1); experiment: compounds shifting NOX5 Amplex Red fluorescence – cell-based, HEK293-NOX5, NOX inhibitor project, primary screen (AID 1161); conditions: HEK293-NOX5, ionomycin, 45 min, higher = more signal
# [11] = compound effects on lung adenocarcinoma cell viability – A549, calcein-AM fluorescence, 48 h, basal, profiling panel (AID 1162); conditions: higher = more signal; further: test concentration not given here
# [12] = compound effects on differentiated 3T3-L1 adipocyte viability – cell-based, 3T3-L1 adipocytes, calcein-AM fluorescence, 48 h, basal, profiling panel (AID 1163); conditions: 3T3-L1 adipocytes viability, higher = more signal; further: test concentration not given here
# [13] = compound effects on hepatocellular carcinoma cell viability – HepG2, calcein-AM fluorescence, 48 h, basal, profiling panel (AID 1164); conditions: higher = more signal; further: test concentration not given here
# [14] = compound effects on multiple myeloma cell viability – MM1S, calcein-AM fluorescence, 48 h, basal, profiling panel (AID 1165); conditions: higher = more signal; further: test concentration not given here
# [15] = calcein-AM signal in unstimulated myeloma cells – cell-based, calcein-AM fluorescence, 48 h, PK04 Diversity Set, profiling panel (AID 1166); conditions: RPMI8226 myeloma viability, higher = more signal;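 further: cells grown under basal conditions without added stimulus; test concentration not given here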
# [16] = JC-1 mitochondrial signal, unstimulated HepG2 cells – cell-based, JC-1 fluorescence, 24 h, 100 nL compound, profiling panel (AID 1167); conditions: HepG2 mitochondrial potential, higher = more signal; further: test concentration not given here
# [17] = JC-1 mitochondrial signal, unstimulated adipocytes – cell-based, JC-1 fluorescence, 3T3-L1 adipocytes, 24 h, 100 nL compound, profiling panel (AID 1168); conditions: JC-1 mitochondrial fluorescence, higher = more signal, called active from +8 up or from −8 down; further: test concentration not given here
# [18] = JC-1 mitochondrial signal, unstimulated myeloma cells – cell-based, JC-1 fluorescence, RPMI8226, 24 h, 100 nL compound, profiling panel (AID 1169); conditions: JC-1 mitochondrial potential fluorescence, higher = more signal; further: test concentration not given here
# [19] = JC-1 mitochondrial signal, unstimulated MM1S myeloma – cell-based, JC-1 fluorescence, 24 h, 100 nL compound, profiling panel (AID 1170); conditions: MM1S mitochondrial potential, higher = more signal; further: test concentration not given here
# [20] = resazurin metabolic signal in A549 cells – cell-based, resazurin fluorescence, 24 h, PK04 Diversity Set, profiling panel (AID 1171); conditions: A549 viability, higher = more signal, called active from +8 up or from −8 down; further: test concentration not given here
# Sequence of NADPH oxidase 4 (Homo sapiens) (Q9NPH5 whole entry, looked up): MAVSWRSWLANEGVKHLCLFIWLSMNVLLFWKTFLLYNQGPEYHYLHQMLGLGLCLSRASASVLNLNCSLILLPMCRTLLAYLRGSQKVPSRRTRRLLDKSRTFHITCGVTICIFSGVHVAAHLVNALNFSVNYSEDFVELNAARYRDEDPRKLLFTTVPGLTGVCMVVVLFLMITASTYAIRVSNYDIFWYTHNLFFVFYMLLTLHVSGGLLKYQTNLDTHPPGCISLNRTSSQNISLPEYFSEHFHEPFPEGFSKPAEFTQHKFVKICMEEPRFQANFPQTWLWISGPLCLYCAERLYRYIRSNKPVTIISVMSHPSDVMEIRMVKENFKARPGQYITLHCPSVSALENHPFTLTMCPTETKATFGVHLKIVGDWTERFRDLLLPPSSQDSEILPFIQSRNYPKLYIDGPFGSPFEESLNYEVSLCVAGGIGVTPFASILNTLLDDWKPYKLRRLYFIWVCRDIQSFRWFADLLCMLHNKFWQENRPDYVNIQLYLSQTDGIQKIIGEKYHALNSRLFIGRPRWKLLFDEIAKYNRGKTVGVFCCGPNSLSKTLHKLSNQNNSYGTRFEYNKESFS
# Sequence of NADPH oxidase 5 (Homo sapiens) (Q96PH1 whole entry, looked up): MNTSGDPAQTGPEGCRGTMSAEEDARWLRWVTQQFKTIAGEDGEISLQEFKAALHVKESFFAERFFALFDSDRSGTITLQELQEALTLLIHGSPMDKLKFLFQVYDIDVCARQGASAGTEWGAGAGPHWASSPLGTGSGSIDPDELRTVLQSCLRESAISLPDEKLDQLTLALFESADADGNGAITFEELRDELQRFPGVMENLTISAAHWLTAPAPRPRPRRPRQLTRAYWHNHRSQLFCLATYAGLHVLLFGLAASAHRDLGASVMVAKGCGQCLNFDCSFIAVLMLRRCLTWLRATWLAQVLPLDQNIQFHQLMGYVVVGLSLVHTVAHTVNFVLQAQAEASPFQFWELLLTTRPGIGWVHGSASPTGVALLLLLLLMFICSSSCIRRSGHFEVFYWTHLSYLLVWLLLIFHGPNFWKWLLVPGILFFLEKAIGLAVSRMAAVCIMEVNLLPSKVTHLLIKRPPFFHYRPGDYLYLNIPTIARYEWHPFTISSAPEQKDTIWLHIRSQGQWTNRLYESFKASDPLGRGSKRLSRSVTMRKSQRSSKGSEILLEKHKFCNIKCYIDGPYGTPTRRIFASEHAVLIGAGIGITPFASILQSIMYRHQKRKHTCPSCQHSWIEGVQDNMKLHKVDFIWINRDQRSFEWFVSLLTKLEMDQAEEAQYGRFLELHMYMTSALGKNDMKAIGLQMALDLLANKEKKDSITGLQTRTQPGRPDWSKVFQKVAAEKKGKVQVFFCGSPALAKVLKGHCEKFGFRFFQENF
# Sequence of NADPH oxidase 2 (Homo sapiens) (P04839 whole entry, looked up): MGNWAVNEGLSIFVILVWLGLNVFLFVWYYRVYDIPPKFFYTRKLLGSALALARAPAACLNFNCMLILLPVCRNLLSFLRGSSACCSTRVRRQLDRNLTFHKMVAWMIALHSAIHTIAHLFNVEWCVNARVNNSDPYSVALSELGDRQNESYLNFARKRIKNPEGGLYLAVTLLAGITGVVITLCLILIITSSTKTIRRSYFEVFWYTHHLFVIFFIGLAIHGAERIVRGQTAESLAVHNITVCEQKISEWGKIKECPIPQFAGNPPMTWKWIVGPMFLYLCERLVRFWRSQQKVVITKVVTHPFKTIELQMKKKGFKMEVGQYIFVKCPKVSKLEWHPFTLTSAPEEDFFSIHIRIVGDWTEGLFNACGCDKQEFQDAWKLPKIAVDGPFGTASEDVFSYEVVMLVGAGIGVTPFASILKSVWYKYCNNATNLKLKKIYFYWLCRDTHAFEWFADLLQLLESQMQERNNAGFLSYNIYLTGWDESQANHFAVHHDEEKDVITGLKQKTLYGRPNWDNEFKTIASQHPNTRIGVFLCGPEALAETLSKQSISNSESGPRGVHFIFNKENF
Compound,z-score [1],composite z-score [2],z-score [3],z-score [4],z-score [5],z-score [6],z-score [7],z-score [8],z-score [9],z-score [10],z-score [11],z-score [12],z-score [13],z-score [14],z-score [15],z-score [16],z-score [17],z-score [18],z-score [19],z-score [20]
COc1ccc([Si](C)(C)[C@H]2[C@H](CCn3cc([C@H](O)c4ccccc4)nn3)O[C@@]3(C(=O)N(Cc4ccc(N5CCOC5=O)cc4)c4ccccc43)[C@@H]2C)cc1,-0.0796 (inactive),-0.147,31.9 (active),31.7 (active),1.99 (inactive),3.2 (inactive),-0.532,0.308 (inactive),2.85 (inactive),2.08,1.33,0.805,1.15,-1.45,0.142,0.858,0.174 (inactive),0.157,0.113,-0.265 (inactive)
[N-]=[N+]=NCc1ccccc1[C@H]1OC(c2ccc(OCCCO)cc2)=N[C@@]1(CCS(=O)(=O)c1ccccc1)C(N)=O,-0.56 (inactive),0.345,24.1 (active),6.95 (inactive),1.56 (inactive),0.764 (inactive),0.273,1.39 (inactive),2.23 (inactive),1.78,-0.733,0.0036,-0.423,-1.83,-0.973,-2.13,-1.36 (inactive),-0.397,-0.606,0.547 (inactive)
[N-]=[N+]=Nc1ccccc1C[C@]1(C(=O)NCc2ccccc2)N=C(c2ccc(OCCCO)cc2)O[C@H]1c1ccccc1,0.383 (inactive),0.394,17.6 (active),3.08 (inactive),1.14 (inactive),0.786 (inactive),-0.16,-0.172 (inactive),1.45 (inactive),1.03,-1.66,-0.651,-1.14,-2.41,-2.86,1.88,-0.095 (inactive),-1.13,-1.73,-0.395 (inactive)
C=CCN1C(=O)[C@@]2(O[C@@H](CCn3cc([C@H](O)c4ccccc4)nn3)[C@H]([Si](C)(C)c3ccc(OC)cc3)[C@H]2C)c2ccccc21,0.508 (inactive),0.276,7.57 (inactive),1.93 (inactive),1.04 (inactive),0.916 (inactive),0.32,0.997 (inactive),0.99 (inactive),-1.6,-1.05,0.432,-1.49,-2.7,-4.27,1.06,-0.644 (inactive),-0.967,-0.364,-1.76 (inactive)
C=C(C(=O)CC[C@H](OC(=O)c1cccnc1)c1ccc(CO)o1)C(C)C,-0.92 (inactive),0.333,1.73 (inactive),-0.115 (inactive),-0.158 (inactive),-0.0363 (inactive),-0.143,0.637 (inactive),0.123 (inactive),-0.0889,-0.242,-0.449,-0.676,-0.66,0.202,-2,-1.78 (inactive),0.322,-0.458,-0.361 (inactive)
C=C[C@@H](COC(C)=O)NS(=O)(=O)c1ccc(Br)cc1,0.032 (inactive),-0.0464,-0.0045 (inactive),-0.446 (inactive),-0.123 (inactive),0.0804 (inactive),-0.0771,-0.34 (inactive),-0.487 (inactive),-0.833,0.0976,-0.342,1.04,-2.08,-1.74,-0.742,-0.195 (inactive),-0.0875,-0.259,-1.82 (inactive)
COC(=O)[C@@]1(Cc2ccccc2)[C@H]2c3cc(C(=O)N4CCCC4)n(C[C@H](O)CO)c3C[C@H]2CN1C(=O)c1ccccc1,-1.22 (inactive),-0.165,0.975 (inactive),0.192 (inactive),0.218 (inactive),0.592 (inactive),-0.26,0.223 (inactive),-0.303 (inactive),-1.45,-1.11,-0.154,0.0709,0.37,0.302,0.438,-0.128 (inactive),-0.0296,-0.3,-0.63 (inactive)
CC(=O)NCCCC[C@@H]1NC(=O)[C@@H]2C[C@H](C(=O)O)[C@H](c3ccc(O)cc3)N2C1=O,0.139 (inactive),0.202,1.15 (inactive),0.508 (inactive),1.08 (inactive),0.275 (inactive),-0.544,1.03 (inactive),-1.04 (inactive),0.422,0.0665,0.384,-0.552,0.421,-0.105,-1.14,-0.352 (inactive),0.667,0.237,-0.179 (inactive)
O=C1O[C@@H](c2ccccc2)[C@@H](c2ccccc2)N2[C@@H](c3ccc(O)cc3)[C@]3(C(=O)Nc4ccc(C#CCCO)cc43)[C@@H](C(=O)Nc3nc4ccccc4s3)[C@H]12,0.341 (inactive),0.139,1.35 (inactive),1.19 (inactive),-0.743 (inactive),1.63 (inactive),-0.435,1.1 (inactive),0.604 (inactive),-0.073,1.06,0.225,0.609,-2.66,-2.65,-3.79,-1.3 (inactive),-0.503,-1.03,0.621 (inactive)
Cc1ccc(F)cc1S(=O)(=O)N[C@@H]1CCN(Cc2ccc(Oc3ccccc3)cc2)C1,-12.2 (active),0.266,7.61 (inactive),1.9 (inactive),0.701 (inactive),1.19 (inactive),-0.766,-0.615 (inactive),-1.08 (inactive),-1.67,-1.26,-0.119,-1.25,-3.43,-3.16,0.998,0.546 (inactive),-1.19,-2.3,-0.214 (inactive)
O=C1c2ccccc2[C@](Cc2ccccc2I)(C(=O)NCc2ccccc2)[C@H](c2ccc(CO)cc2)N1C1CCCCC1,1.28 (inactive),0.254,2.39 (inactive),0.105 (inactive),0.0371 (inactive),-1.34 (inactive),3.43,1.65 (inactive),0.289 (inactive),1.35,-0.475,1.03,-0.36,-2.3,-1.99,1.36,-0.424 (inactive),0.173,0.551,0.623 (inactive)
COC1(C)CN(Cc2ccccc2Br)[C@H](/C=C/c2ccccc2)[C@H](Cc2ccccc2)O1 (stereo not given in full),1.16 (inactive),-0.31,0.787 (inactive),0.669 (inactive),0.911 (inactive),-0.0143 (inactive),0.52,-0.112 (inactive),0.76 (inactive),-0.271,0.411,1.2,0.875,-0.245,-0.0348,-0.545,-0.35 (inactive),-0.19,-0.861,0.494 (inactive)
CC(CO)N1C(=O)[C@@H]2C3C(=O)OCCC/C=C\[C@H]3OC23C=CCN(Cn2nnc4ccccc42)C(=O)[C@@H]13 (stereo not given in full),0.822 (inactive),-0.0035,1.03 (inactive),0.132 (inactive),2.14 (inactive),0.502 (inactive),0.282,1.32 (inactive),0.193 (inactive),2.03,0.0034,-0.126,0.789,1.76,0.285,0.567,0.425 (inactive),0.222,-1.33,-0.0257 (inactive)
C[N+](C)(C)CCCC[C@@H]1NC(=O)[C@@H]2C[C@H](C(=O)O)[C@H](c3ccc(O)cc3)N2C1=O,-0.105 (inactive),-0.248,0.277 (inactive),0.156 (inactive),-0.0003 (inactive),0.0583 (inactive),0.423,-0.0831 (inactive),-0.223 (inactive),0.903,-0.643,0.422,0.914,0.379,-0.0923,0.0942,-0.907 (inactive),-0.142,-0.454,-0.246 (inactive)
C=CCC(OC(C)=O)[C@@H]1[C@@H](N(Cc2ccc(-c3ccccc3)cc2)C(=O)c2cccc3ccccc23)c2cc(OCCCO)ccc2N1C(=O)Cc1ccc2ccccc2c1 (stereo not given in full),-0.316 (inactive),-0.191,1.14 (inactive),0.355 (inactive),-0.498 (inactive),0.283 (inactive),0.393,0.949 (inactive),-0.22 (inactive),-4.09,-0.0841,-0.38,-0.0632,-0.211,-0.183,1.47,-1.43 (inactive),1.22,0.313,0.74 (inactive)
CC(C)NC(=O)[C@@]1(C)c2ccccc2C(=O)N(C(C)C)[C@H]1c1ccc(CO)cc1,-0.508 (inactive),-0.0699,1.21 (inactive),0.547 (inactive),0.702 (inactive),0.255 (inactive),0.0605,-0.0231 (inactive),0.375 (inactive),0.222,-0.619,0.545,-0.335,0.608,0.0593,0.313,-0.527 (inactive),0.713,1.32,-0.271 (inactive)
O=C1O[C@@H](c2ccccc2)[C@@H](c2ccccc2)N2[C@@H](c3ccccc3OCCO)[C@]3(C(=O)Nc4ccc(C#CCCO)cc43)[C@@H](C(=O)N3CCN(c4ncccn4)CC3)[C@H]12,0.255 (inactive),0.0927,2.58 (inactive),1.27 (inactive),-1.09 (inactive),0.418 (inactive),-0.531,1.3 (inactive),-0.686 (inactive),0.272,0.246,0.986,-0.477,-0.315,-3.89,0.799,0.778 (inactive),-1.33,0.431,1.13 (inactive)
COC(=O)[C@H](Cc1ccccc1)N1CC(/C=C/C2CC2)=C[C@@H]1[C@@H](O)Cc1ccccc1,0.974 (inactive),0.0082,1.97 (inactive),0.189 (inactive),-0.427 (inactive),0.401 (inactive),0.306,-0.193 (inactive),0.058 (inactive),0.424,0.56,-0.0766,0.942,-3.21,-3.07,-0.0594,0.427 (inactive),-1.04,-2.45,0.73 (inactive)
